Source: the supplement of paper PMC12282887
± gives the standard deviation of the averaged measurements.

Assays:
Experiment in all cases: promoter activity interaction Z-score (Lux/OD deviation from empty-vector control); higher = stronger promoter induction by the compound
[1] = system: E. coli BW25113 acrABp lux reporter
In short: (§1)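 In 384-well plates, 40 µl LB Lennox cultures of E. coli BW25113 with low-copy luxCDABE promoter reporters grew at 37°C. Optical density at 600 nm and light output were recorded every 30 min for 12 h, with windows of 0–8 h for wild type and 1–9 h for deletion strains, and wells under 10% of the median growth value were left out. Each value is a Z-transformed residual of growth-normalised luminescence fitted against a control.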

[2] = system: E. coli BW25113 micFp lux reporter
In short: as §1

[3] = system: E. coli BW25113 ompFp lux reporter
In short: as §1

[4] = system: E. coli BW25113 robp lux reporter
In short: as §1

[5] = system: E. coli BW25113 soxSp lux reporter
In short: as §1

[6] = system: E. coli BW25113 tolCp lux reporter
In short: as §1

[7] = 7 µg/ml, genetic background: wild type
[8] = 7 µg/ml, genetic background: ΔmarA
[9] = 7 µg/ml, genetic background: Δrob
[10] = 7 µg/ml, genetic background: ΔsoxS
[11] = 14 µg/ml, genetic background: wild type
[12] = 14 µg/ml, genetic background: ΔmarA
[13] = 14 µg/ml, genetic background: Δrob
[14] = 14 µg/ml, genetic background: ΔsoxS
[15] = 28 µg/ml, genetic background: wild type
[16] = 28 µg/ml, genetic background: ΔmarA
[17] = 28 µg/ml, genetic background: Δrob
[18] = 28 µg/ml, genetic background: ΔsoxS
[19] = 56.1 µg/ml, genetic background: wild type
[20] = 56.1 µg/ml, genetic background: ΔmarA
[21] = 56.1 µg/ml, genetic background: Δrob
[22] = 56.1 µg/ml, genetic background: ΔsoxS
[23] = 8.6 µg/ml, genetic background: wild type
[24] = 8.6 µg/ml, genetic background: ΔmarA
[25] = 8.6 µg/ml, genetic background: Δrob
[26] = 8.6 µg/ml, genetic background: ΔsoxS
[27] = 17.1 µg/ml, genetic background: wild type
[28] = 17.1 µg/ml, genetic background: ΔmarA
[29] = 17.1 µg/ml, genetic background: Δrob
[30] = 17.1 µg/ml, genetic background: ΔsoxS
[31] = 34.3 µg/ml, genetic background: wild type
[32] = 34.3 µg/ml, genetic background: ΔmarA
[33] = 34.3 µg/ml, genetic background: Δrob
[34] = 34.3 µg/ml, genetic background: ΔsoxS
[35] = 68.6 µg/ml, genetic background: wild type
[36] = 68.6 µg/ml, genetic background: ΔmarA
[37] = 68.6 µg/ml, genetic background: Δrob
[38] = 68.6 µg/ml, genetic background: ΔsoxS

COc1cc(NS(=O)(=O)c2ccc(N)cc2)ncn1 [Sulfamonomethoxine]
promoter activity interaction Z-score [1, 7]: -0.0629 ± 0.12
promoter activity interaction Z-score [1, 8]: -0.0827 ± 0.19
promoter activity interaction Z-score [1, 9]: -0.194 ± 0.069
promoter activity interaction Z-score [1, 10]: -0.131 ± 0.45
promoter activity interaction Z-score [1, 11]: -0.0954 ± 0.051
promoter activity interaction Z-score [1, 12]: 0.444 ± 0.69
promoter activity interaction Z-score [1, 13]: 0.0478 ± 0.2
promoter activity interaction Z-score [1, 14]: -0.102 ± 0.4
promoter activity interaction Z-score [1, 15]: 0.289 ± 0.03
promoter activity interaction Z-score [1, 16]: 0.686 ± 0.39
promoter activity interaction Z-score [1, 17]: 0.139 ± 0.014
promoter activity interaction Z-score [1, 18]: -0.0503 ± 0.27
promoter activity interaction Z-score [1, 19]: 0.594 ± 0.059
promoter activity interaction Z-score [1, 20]: 1.43 ± 0.56
promoter activity interaction Z-score [1, 21]: 1.32 ± 0.6
promoter activity interaction Z-score [1, 22]: 0.654 ± 0.63
promoter activity interaction Z-score [2, 7]: -0.11 ± 0.081
promoter activity interaction Z-score [2, 8]: -0.104 ± 0.066
promoter activity interaction Z-score [2, 9]: 0.00985 ± 0.087
promoter activity interaction Z-score [2, 10]: -0.0124 ± 0.09
promoter activity interaction Z-score [2, 11]: 0.129 ± 0.024
promoter activity interaction Z-score [2, 12]: -0.112 ± 0.13
promoter activity interaction Z-score [2, 13]: -0.0554 ± 0.081
promoter activity interaction Z-score [2, 14]: 0.0346 ± 0.00076
promoter activity interaction Z-score [2, 15]: -0.113 ± 0.28
promoter activity interaction Z-score [2, 16]: 0.0381 ± 0.13
promoter activity interaction Z-score [2, 17]: -0.0788 ± 0.15
promoter activity interaction Z-score [2, 18]: -0.00695 ± 0.03
promoter activity interaction Z-score [2, 19]: 0.345 ± 0.27
promoter activity interaction Z-score [2, 20]: -0.0779 ± 0.035
promoter activity interaction Z-score [2, 21]: 0.446 ± 0.3
promoter activity interaction Z-score [2, 22]: 0.145 ± 0.15
promoter activity interaction Z-score [3, 7]: 0.897 ± 1
promoter activity interaction Z-score [3, 8]: 0.44 ± 0.78
promoter activity interaction Z-score [3, 9]: 0.229 ± 0.2
promoter activity interaction Z-score [3, 10]: 0.152 ± 0.17
promoter activity interaction Z-score [3, 11]: 0.907 ± 0.69
promoter activity interaction Z-score [3, 12]: 0.36 ± 0.52
promoter activity interaction Z-score [3, 13]: 0.708 ± 0.82
promoter activity interaction Z-score [3, 14]: 0.102 ± 0.078
promoter activity interaction Z-score [3, 15]: 1.05 ± 0.98
promoter activity interaction Z-score [3, 16]: 1.11 ± 0.74
promoter activity interaction Z-score [3, 17]: 0.731 ± 0.18
promoter activity interaction Z-score [3, 18]: 0.341 ± 0.13
promoter activity interaction Z-score [3, 19]: 2.04 ± 0.99
promoter activity interaction Z-score [3, 20]: 2.09 ± 0.78
promoter activity interaction Z-score [3, 21]: 2.95 ± 1.7
promoter activity interaction Z-score [3, 22]: 1.94 ± 0.43
promoter activity interaction Z-score [4, 7]: 1.09 ± 0.49
promoter activity interaction Z-score [4, 8]: 0.0134 ± 0.083
promoter activity interaction Z-score [4, 9]: -0.027 ± 0.51
promoter activity interaction Z-score [4, 10]: -0.114 ± 0.21
promoter activity interaction Z-score [4, 11]: 1.2 ± 0.46
promoter activity interaction Z-score [4, 12]: -0.0907 ± 0.34
promoter activity interaction Z-score [4, 13]: 0.416 ± 0.81
promoter activity interaction Z-score [4, 14]: -0.326 ± 0.46
promoter activity interaction Z-score [4, 15]: 0.911 ± 0.12
promoter activity interaction Z-score [4, 16]: 1.16 ± 0.43
promoter activity interaction Z-score [4, 17]: 0.643 ± 0.1
promoter activity interaction Z-score [4, 18]: 0.227 ± 0.12
promoter activity interaction Z-score [4, 19]: 2 ± 0.41
promoter activity interaction Z-score [4, 20]: 2.2238 ± 0.0018
promoter activity interaction Z-score [4, 21]: 1.45 ± 0.23
promoter activity interaction Z-score [4, 22]: 1.99 ± 0.18
promoter activity interaction Z-score [5, 7]: -0.238 ± 0.08
promoter activity interaction Z-score [5, 8]: -0.23 ± 0.096
promoter activity interaction Z-score [5, 9]: -0.34 ± 0.09
promoter activity interaction Z-score [5, 10]: -0.327 ± 0.54
promoter activity interaction Z-score [5, 11]: -0.126 ± 0.13
promoter activity interaction Z-score [5, 12]: -0.374 ± 0.052
promoter activity interaction Z-score [5, 13]: -0.287 ± 0.064
promoter activity interaction Z-score [5, 14]: -0.322 ± 0.51
promoter activity interaction Z-score [5, 15]: -0.403 ± 0.15
promoter activity interaction Z-score [5, 16]: -0.289 ± 0.029
promoter activity interaction Z-score [5, 17]: -0.503 ± 0.07
promoter activity interaction Z-score [5, 18]: -0.224 ± 0.42
promoter activity interaction Z-score [5, 19]: -0.28 ± 0.14
promoter activity interaction Z-score [5, 20]: -0.0803 ± 0.1
promoter activity interaction Z-score [5, 21]: -0.502 ± 0.17
promoter activity interaction Z-score [5, 22]: -0.113 ± 0.36
promoter activity interaction Z-score [6, 7]: -0.23 ± 0.84
promoter activity interaction Z-score [6, 8]: 0.608 ± 0.35
promoter activity interaction Z-score [6, 9]: 0.27 ± 0.051
promoter activity interaction Z-score [6, 10]: -0.223 ± 1.2
promoter activity interaction Z-score [6, 11]: 1.12 ± 0.49
promoter activity interaction Z-score [6, 12]: -0.382 ± 0.79
promoter activity interaction Z-score [6, 13]: -0.826 ± 0.66
promoter activity interaction Z-score [6, 14]: 0.183 ± 1.1
promoter activity interaction Z-score [6, 15]: -0.0377 ± 0.24
promoter activity interaction Z-score [6, 16]: 1.63 ± 0.99
promoter activity interaction Z-score [6, 17]: -0.142 ± 0.15
promoter activity interaction Z-score [6, 18]: 0.453 ± 0.22
promoter activity interaction Z-score [6, 19]: 0.726 ± 1
promoter activity interaction Z-score [6, 20]: 0.457 ± 1.5
promoter activity interaction Z-score [6, 21]: -0.189 ± 0.24
promoter activity interaction Z-score [6, 22]: 0.283 ± 0.55

Nc1ccc(C(=O)O)cc1 [4-Aminobenzoic acid]
promoter activity interaction Z-score [1, 23]: -0.327 ± 0.11
promoter activity interaction Z-score [1, 24]: -0.528 ± 0.3
promoter activity interaction Z-score [1, 25]: 0.0646 ± 0.18
promoter activity interaction Z-score [1, 26]: 0.357 ± 0.28
promoter activity interaction Z-score [1, 27]: 0.051 ± 0.24
promoter activity interaction Z-score [1, 28]: -0.48 ± 0.058
promoter activity interaction Z-score [1, 29]: 0.185 ± 0.16
promoter activity interaction Z-score [1, 30]: 0.299 ± 0.26
promoter activity interaction Z-score [1, 31]: -0.112 ± 0.046
promoter activity interaction Z-score [1, 32]: -0.447 ± 1.1
promoter activity interaction Z-score [1, 33]: -0.379 ± 0.054
promoter activity interaction Z-score [1, 34]: 0.511 ± 1.2
promoter activity interaction Z-score [1, 35]: 0.119 ± 0.39
promoter activity interaction Z-score [1, 36]: 1.54 ± 0.67
promoter activity interaction Z-score [1, 37]: 1.31 ± 0.45
promoter activity interaction Z-score [1, 38]: 1.66 ± 1.3
promoter activity interaction Z-score [2, 23]: 0.00335 ± 0.11
promoter activity interaction Z-score [2, 24]: 0.0686 ± 0.11
promoter activity interaction Z-score [2, 25]: 0.0394 ± 0.14
promoter activity interaction Z-score [2, 26]: 0.675 ± 0.52
promoter activity interaction Z-score [2, 27]: 0.408 ± 0.1
promoter activity interaction Z-score [2, 28]: 0.209 ± 0.16
promoter activity interaction Z-score [2, 29]: 0.289 ± 0.15
promoter activity interaction Z-score [2, 30]: 0.578 ± 0.075
promoter activity interaction Z-score [2, 31]: 0.901 ± 0.57
promoter activity interaction Z-score [2, 32]: 0.213 ± 0.23
promoter activity interaction Z-score [2, 33]: 0.391 ± 0.17
promoter activity interaction Z-score [2, 34]: 1.38 ± 0.55
promoter activity interaction Z-score [2, 35]: 1.16 ± 0.52
promoter activity interaction Z-score [2, 36]: 0.44 ± 0.26
promoter activity interaction Z-score [2, 37]: 1.42 ± 0.091
promoter activity interaction Z-score [2, 38]: 1.7 ± 0.14
promoter activity interaction Z-score [3, 23]: -0.317 ± 0.4
promoter activity interaction Z-score [3, 24]: 0.283 ± 0.085
promoter activity interaction Z-score [3, 25]: 0.0614 ± 0.37
promoter activity interaction Z-score [3, 26]: 0.333 ± 0.36
promoter activity interaction Z-score [3, 27]: 0.0303 ± 0.3
promoter activity interaction Z-score [3, 28]: 0.284 ± 0.18
promoter activity interaction Z-score [3, 29]: 0.709 ± 0.41
promoter activity interaction Z-score [3, 30]: 0.198 ± 0.39
promoter activity interaction Z-score [3, 31]: -0.722 ± 0.31
promoter activity interaction Z-score [3, 32]: -0.0385 ± 0.32
promoter activity interaction Z-score [3, 33]: -1.06 ± 0.97
promoter activity interaction Z-score [3, 34]: 0.199 ± 1.1
promoter activity interaction Z-score [3, 35]: -0.481 ± 0.17
promoter activity interaction Z-score [3, 36]: 1.24 ± 0.08
promoter activity interaction Z-score [3, 37]: 1.09 ± 0.2
promoter activity interaction Z-score [3, 38]: 0.488 ± 0.83
promoter activity interaction Z-score [4, 23]: 0.134 ± 0.3
promoter activity interaction Z-score [4, 24]: 0.171 ± 0.2
promoter activity interaction Z-score [4, 25]: 0.341 ± 0.11
promoter activity interaction Z-score [4, 26]: 0.571 ± 0.73
promoter activity interaction Z-score [4, 27]: 0.745 ± 0.54
promoter activity interaction Z-score [4, 28]: 1.04 ± 0.39
promoter activity interaction Z-score [4, 29]: 0.56 ± 0.27
promoter activity interaction Z-score [4, 30]: 0.303 ± 0.42
promoter activity interaction Z-score [4, 31]: 0.118 ± 0.27
promoter activity interaction Z-score [4, 32]: 0.355 ± 0.34
promoter activity interaction Z-score [4, 33]: -0.251 ± 0.88
promoter activity interaction Z-score [4, 34]: -0.337 ± 0.84
